Data as given in ChEMBL document CHEMBL4513216, “Probing the Open Global Health Chemical Diversity Library for Multistage-Active Starting Points for Next-Generation Antimalarials” (ACS Infect Dis, 2020).
The whole screen tested about 65,000 compounds, of which about 2,100 (3.2%) showed an effect of 50% or more. The median lay at about -52%. The sample holds strong results, similar compounds and a random draw of the others, so the mix is not that of the screen.

tested on: Plasmodium falciparum; test: Screen against P. falciparum Asexual Blood Stage (ABS), at 5uM; type: functional, Dd2; conditions: tested at 5 uM

Question: For `COc1c(CNC2CCc3c(F)cccc32)c(C)nn1C` (stereo not drawn), which INHIBITION is on record?
Answer: Its INHIBITION is -21.6%.

Question: With `CCS(=O)(=O)N1CCC(C(=O)NC(Cc2ccsc2)c2nccs2)CC1` (stereo not drawn) as the molecule, how does the INHIBITION read?
Answer: Its INHIBITION is -83.8%.

Question: How did the INHIBITION turn out when `O=C(O)CC(CC(=O)NCCc1ccsc1)c1cccs1` (stereo not drawn) was run?
Answer: The INHIBITION was -112%.

Question: For `COc1cccc(CN2CCCCC2CN2CCOCC2)c1F` (stereo not drawn), which INHIBITION is on record?
Answer: The INHIBITION was 4.8%.

Question: How did the INHIBITION turn out when `COc1ccc(CN2C[C@H]3CN(c4ccsc4)C(=O)[C@H]3C2)cc1` was run?
Answer: The INHIBITION was -68.6%.

Question: Which INHIBITION does the source give for `COc1cccc(C(=O)N2CC[C@@H]3[C@H](CC2)N(C)CCS3(=O)=O)c1` here?
Answer: Its INHIBITION is -72.7%.

Question: How did the INHIBITION turn out when `O=c1oc2ccccc2n1CCCN1CCCC1c1ccc(O)cc1` (stereo not drawn) was run?
Answer: The INHIBITION was 54.1%.

Question: `Cc1cnc(NC(=O)c2csc(NC3CCCC3)n2)s1` was tested. Which INHIBITION did it give?
Answer: Its INHIBITION is -86.7%.

Question: Which INHIBITION does the source give for `CCc1nnc2n1CCN(CC(=O)N1CCc3ccccc3C1)C2` here?
Answer: Its INHIBITION is -13.9%.

Question: For `O=C(c1cccs1)N1CCCC2(COCCN(c3cccnc3)C2)C1` (stereo not drawn), which INHIBITION is on record?
Answer: The INHIBITION was 4.74%.

Question: Which INHIBITION does the source give for `Cc1cc2n(n1)CC(CNC1CCN(CCc3ccccc3)CC1)CN2` (stereo not drawn) here?
Answer: The INHIBITION was 68.6%.

Question: `Cc1cc2ccccc2n1CCC(=O)NCc1ncc[nH]1` was tested. Which INHIBITION did it give?
Answer: The INHIBITION was -0.748%.

Question: For `Cc1cccc(CN2CCCC2c2cncc(Nc3nncs3)n2)c1` (stereo not drawn), which INHIBITION is on record?
Answer: The INHIBITION was 52.5%.

Question: `O=C(NC1CCCC1)O[C@H]1COCCN(c2nc3ccccc3o2)C1` was tested. Which INHIBITION did it give?
Answer: Its INHIBITION is -59.6%.

Question: How did the INHIBITION turn out when `COCc1ncc(CN2CC[C@@H](NC(=O)c3cccnc3)[C@H](O)C2)cn1` was run?
Answer: The INHIBITION was -35.5%.

Question: `Cc1cc(C[C@@H]2CCC[C@H]2NCc2cc(F)ccc2F)on1` was tested. Which INHIBITION did it give?
Answer: The INHIBITION was 20.7%.

Question: How did the INHIBITION turn out when `Cc1cc(C)nc(N2CCCC(c3nccn3CCCN(C)C)C2)c1` (stereo not drawn) was run?
Answer: The INHIBITION was 51.7%.

Question: `CCN(CC)C(=O)C1CCCN1C(=O)c1cccc(-n2cnnn2)c1` (stereo not drawn) was tested. Which INHIBITION did it give?
Answer: The INHIBITION was -72.5%.

Question: With `COc1ccccc1C(=O)N1CCOCC1c1c(C)n[nH]c1C` (stereo not drawn) as the molecule, how does the INHIBITION read?
Answer: Its INHIBITION is 57.5%.

Question: Which INHIBITION does the source give for `O=C1NCCN1C1CCN(Cc2nc(-c3ccsc3)no2)CC1` here?
Answer: The INHIBITION was -14.4%.

Question: With `COc1cccc(CCC(=O)N2CCCCC2Cn2cccn2)c1` (stereo not drawn) as the molecule, how does the INHIBITION read?
Answer: The INHIBITION was -136%.

Question: How did the INHIBITION turn out when `N#CC1CCCN(c2ncnc3c2CCN(Cc2ccccc2)CC3)C1` (stereo not drawn) was run?
Answer: Its INHIBITION is -71.7%.

Question: Which INHIBITION does the source give for `CCC(Nc1ccc(CCN2CCCCC2)cc1)C(N)=O` (stereo not drawn) here?
Answer: The INHIBITION was 1.58%.

Question: Which INHIBITION does the source give for `CCc1cnc(CN(C)C(=O)Nc2cnn(CC3CCCO3)c2)s1` (stereo not drawn) here?
Answer: Its INHIBITION is -48.8%.

Question: Which INHIBITION does the source give for `COCC(=O)Nc1ccc(C)cc1-c1nc(C2CC2)no1` here?
Answer: Its INHIBITION is -92.7%.

Question: For `Cc1cc(C2CCCN2CCC(=O)N2CCc3sccc3C2)no1` (stereo not drawn), which INHIBITION is on record?
Answer: Its INHIBITION is -1.53%.

Question: Which INHIBITION does the source give for `Cc1ccnc(N2CCC(NCCOc3ccccc3)CC2)n1` here?
Answer: The INHIBITION was 13.8%.

Question: Which INHIBITION does the source give for `O=C(c1cccnc1SC/C=C/c1ccccc1)N1CC[C@H](O)C1` here?
Answer: Its INHIBITION is -66.8%.

Question: `COCC1COCCC12CCN(S(=O)(=O)c1ccc(C)cc1)CC2` (stereo not drawn) was tested. Which INHIBITION did it give?
Answer: Its INHIBITION is -71.5%.

Question: `Cc1cccc(N2CC[C@H]3[C@H](CO[C@@H]3CN(C)Cc3ccco3)C2)n1` was tested. Which INHIBITION did it give?
Answer: Its INHIBITION is 7.29%.

Question: `Cc1cccc(C(C)C)c1NC(=O)CN(C)C(C)c1nccs1` (stereo not drawn) was tested. Which INHIBITION did it give?
Answer: Its INHIBITION is 10.7%.

Question: For `CC(C)(CNC1CCCN(Cc2ccccc2F)C1)CN1CCOCC1` (stereo not drawn), which INHIBITION is on record?
Answer: The INHIBITION was 56.4%.

Question: For `CC1CCCN(Cc2c(C3CC3)n(CC(=O)N(C)C)c3ncccc23)C1` (stereo not drawn), which INHIBITION is on record?
Answer: The INHIBITION was -59.9%.

Question: For `CCN(CC)Cc1ccc(C(=O)NC2CCc3cc(F)ccc32)o1` (stereo not drawn), which INHIBITION is on record?
Answer: The INHIBITION was 16.3%.

Question: `CC(C)N(C)Cc1cn2c(n1)CN(C(=O)Cc1ccccc1)CC2` was tested. Which INHIBITION did it give?
Answer: The INHIBITION was -63.5%.

Question: For `CCN(C)CC(=O)N1CCc2nc(NC)nc(C(=O)N3CCCC3)c2C1`, which INHIBITION is on record?
Answer: The INHIBITION was -14.4%.

Question: How did the INHIBITION turn out when `Cc1ccc(OCc2nnc(SCC3CCCN(C)C3)o2)cc1` (stereo not drawn) was run?
Answer: Its INHIBITION is 29.8%.

Question: How did the INHIBITION turn out when `Cc1nn(C)c(N2CCOCC2)c1CNCc1ccnn1C` was run?
Answer: Its INHIBITION is -222%.

Question: `Cc1cc(CN(C)CC2CCCN(CCc3ccc(Cl)cc3)C2)[nH]n1` (stereo not drawn) was tested. Which INHIBITION did it give?
Answer: The INHIBITION was -65.3%.

Question: Which INHIBITION does the source give for `CNC(=O)C1(N2CCC[C@H]2C(=O)NC2CC2)CCCCC1` here?
Answer: Its INHIBITION is -145%.

Question: `Cc1cccc(C(=O)N2CC[C@]3(C[C@H](OCc4ccccn4)CO3)C2)c1` was tested. Which INHIBITION did it give?
Answer: Its INHIBITION is -121%.

Question: How did the INHIBITION turn out when `COc1ccccc1CN1CCCC(Cc2nccnc2N)C1` (stereo not drawn) was run?
Answer: Its INHIBITION is 62.1%.

Question: How did the INHIBITION turn out when `CSCc1cc(F)ccc1CNC(=O)N1CCCC(CO)C1` (stereo not drawn) was run?
Answer: The INHIBITION was -126%.

Question: `CC(Cn1cncn1)NC(=O)N1CC2(CCCC2)c2ccccc21` (stereo not drawn) was tested. Which INHIBITION did it give?
Answer: The INHIBITION was -89%.

Question: `COCCN1CC[C@H](OC)[C@@H]1Cc1ccccc1` was tested. Which INHIBITION did it give?
Answer: Its INHIBITION is 62.8%.

Question: With `CCc1[nH]c2c(CNC(=O)C3CCN(C)C3)cc(C)cc2c1C` (stereo not drawn) as the molecule, how does the INHIBITION read?
Answer: The INHIBITION was -5.66%.

Question: How did the INHIBITION turn out when `O=S(=O)(N1CCCC1)N1C[C@@H](c2cccc(F)c2)[C@@H]2NCCCCC[C@H]21` was run?
Answer: Its INHIBITION is 25.3%.

Question: Which INHIBITION does the source give for `NC1CCCCN(Cc2cc(C3CCCCC3)no2)C1` (stereo not drawn) here?
Answer: Its INHIBITION is 62%.

Question: With `Cn1cc(C[C@H]2[C@H](O)CCN2Cc2ccc(F)cc2)cn1` as the molecule, how does the INHIBITION read?
Answer: The INHIBITION was 6.42%.

Question: How did the INHIBITION turn out when `Cc1ccccc1C(=O)Nc1ccc(OC2CCN(C)CC2)cc1` was run?
Answer: Its INHIBITION is -41.5%.

Question: For `COCc1nn(C(C)C)c2c1CCN(Cc1ccc(C)o1)C2`, which INHIBITION is on record?
Answer: Its INHIBITION is -31%.

Question: With `CCCN1CCC(NC(=O)c2csc(C)c2-c2ccccc2)CC1` as the molecule, how does the INHIBITION read?
Answer: Its INHIBITION is 28.9%.

Question: With `COc1cccc(CNc2ccc(F)c(Cl)c2)c1O` as the molecule, how does the INHIBITION read?
Answer: The INHIBITION was -117%.
